Assay results reported in publication PMC7862700, “An all-to-all approach to the identification of sequence-specific readers for epigenetic DNA modifications on cytosine”.

Key:
Experiment in all cases: DAPPL (digital affinity profiling via proximity ligation, sequencing); 10 mM Tris-HCl pH 7.5, 50 mM NaCl, 1 mM DTT, 4% glycerol, room temperature, 30 min; GST-TFs on glutathione beads, 16-mer random dsDNA library, 0.1% formaldehyde crosslink after washing; high values mean tight binding
Conditions in all cases: protein: recombinant; tags: N-terminal GST; dsDNA, one strand shown
[1] = target: T1, ERF (Homo sapiens, UniProt P50548 1-548)
T1 sequence: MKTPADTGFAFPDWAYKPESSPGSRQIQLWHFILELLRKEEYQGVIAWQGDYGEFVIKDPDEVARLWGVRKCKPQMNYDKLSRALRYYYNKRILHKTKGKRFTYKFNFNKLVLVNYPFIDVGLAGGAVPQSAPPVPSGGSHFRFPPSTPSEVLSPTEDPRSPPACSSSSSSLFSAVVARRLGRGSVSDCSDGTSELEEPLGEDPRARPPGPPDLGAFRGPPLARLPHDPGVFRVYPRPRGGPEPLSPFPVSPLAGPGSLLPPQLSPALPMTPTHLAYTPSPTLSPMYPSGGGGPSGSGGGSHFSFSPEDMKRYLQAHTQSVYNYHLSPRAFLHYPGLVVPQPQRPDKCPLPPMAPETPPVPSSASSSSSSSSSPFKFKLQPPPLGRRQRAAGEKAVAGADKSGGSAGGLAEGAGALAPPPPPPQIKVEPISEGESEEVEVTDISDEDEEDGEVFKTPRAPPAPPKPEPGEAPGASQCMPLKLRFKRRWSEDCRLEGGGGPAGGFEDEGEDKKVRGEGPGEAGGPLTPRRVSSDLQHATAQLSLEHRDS
How it was run: (§1)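 After expression in yeast as GST fusions, human transcription factors were bound to glutathione beads, DNA-barcoded and mixed with a tag-only sample. The pools were incubated with 200 nmole of a 16-mer random double-stranded DNA library in Tris/NaCl/DTT/glycerol buffer (30 min, room temperature), washed and crosslinked with 0.1% formaldehyde. Proximity ligation with BsaI/T4 ligase ran for 1 h at 37 °C, before PCR amplification and sequencing on an Illumina NextSeq500. Binding signal is a hexamer's read frequency for a factor divided by its frequency for the tag-only sample.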

[2] = target: T2, ETV3L (Homo sapiens, UniProt Q6ZN32 1-361)
T2 sequence: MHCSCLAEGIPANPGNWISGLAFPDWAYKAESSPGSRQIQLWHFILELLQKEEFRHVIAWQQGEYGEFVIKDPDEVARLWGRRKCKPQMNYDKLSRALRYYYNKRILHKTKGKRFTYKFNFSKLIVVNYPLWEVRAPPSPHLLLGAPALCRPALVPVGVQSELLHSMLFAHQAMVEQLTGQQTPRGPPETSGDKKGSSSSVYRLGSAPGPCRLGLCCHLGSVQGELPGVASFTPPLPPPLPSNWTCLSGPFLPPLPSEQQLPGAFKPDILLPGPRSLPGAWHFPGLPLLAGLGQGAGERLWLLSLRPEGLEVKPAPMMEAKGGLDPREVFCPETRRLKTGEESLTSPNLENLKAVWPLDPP
How it was run: as §1

[3] = target: T3, ETS2 (Homo sapiens, UniProt P15036 1-469)
T3 sequence: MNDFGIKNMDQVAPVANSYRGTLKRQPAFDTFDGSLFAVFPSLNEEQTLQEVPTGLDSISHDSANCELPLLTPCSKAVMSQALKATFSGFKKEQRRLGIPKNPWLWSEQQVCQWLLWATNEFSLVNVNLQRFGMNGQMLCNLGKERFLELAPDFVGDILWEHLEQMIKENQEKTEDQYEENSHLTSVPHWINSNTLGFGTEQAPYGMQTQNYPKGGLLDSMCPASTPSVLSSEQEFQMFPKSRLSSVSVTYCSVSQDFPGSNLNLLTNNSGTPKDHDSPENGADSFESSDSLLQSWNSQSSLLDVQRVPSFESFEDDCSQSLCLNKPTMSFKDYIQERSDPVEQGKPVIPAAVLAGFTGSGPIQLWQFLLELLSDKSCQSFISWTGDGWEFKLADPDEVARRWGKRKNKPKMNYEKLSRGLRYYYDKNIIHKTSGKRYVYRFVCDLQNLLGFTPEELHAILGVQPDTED
How it was run: as §1

[4] = target: T4, SPDEF (Homo sapiens, UniProt O95238 1-335)
T4 sequence: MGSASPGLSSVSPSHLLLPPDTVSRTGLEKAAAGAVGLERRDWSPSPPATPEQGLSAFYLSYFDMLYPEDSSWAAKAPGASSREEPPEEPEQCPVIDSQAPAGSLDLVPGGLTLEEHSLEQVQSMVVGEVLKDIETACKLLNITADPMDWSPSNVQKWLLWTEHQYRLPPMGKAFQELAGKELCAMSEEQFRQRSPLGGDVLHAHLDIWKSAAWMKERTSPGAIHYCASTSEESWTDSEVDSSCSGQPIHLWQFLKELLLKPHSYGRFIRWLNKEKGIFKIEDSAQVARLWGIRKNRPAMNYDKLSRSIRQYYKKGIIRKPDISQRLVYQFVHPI
How it was run: as §1

[5] = target: T5, ETV7 (Homo sapiens, UniProt Q9Y603 1-341)
T5 sequence: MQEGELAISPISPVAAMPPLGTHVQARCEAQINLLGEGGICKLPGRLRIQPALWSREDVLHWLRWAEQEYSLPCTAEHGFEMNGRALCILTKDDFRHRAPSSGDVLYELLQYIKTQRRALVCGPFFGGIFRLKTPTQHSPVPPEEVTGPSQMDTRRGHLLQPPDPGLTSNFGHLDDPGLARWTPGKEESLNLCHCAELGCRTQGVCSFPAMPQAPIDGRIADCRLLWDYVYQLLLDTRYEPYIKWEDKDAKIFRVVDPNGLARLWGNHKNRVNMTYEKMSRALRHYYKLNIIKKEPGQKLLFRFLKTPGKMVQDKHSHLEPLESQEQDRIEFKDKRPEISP
How it was run: as §1

[6] = target: T6, ELF5 (Homo sapiens, UniProt Q9UKW6-2 1-255)
T6 sequence: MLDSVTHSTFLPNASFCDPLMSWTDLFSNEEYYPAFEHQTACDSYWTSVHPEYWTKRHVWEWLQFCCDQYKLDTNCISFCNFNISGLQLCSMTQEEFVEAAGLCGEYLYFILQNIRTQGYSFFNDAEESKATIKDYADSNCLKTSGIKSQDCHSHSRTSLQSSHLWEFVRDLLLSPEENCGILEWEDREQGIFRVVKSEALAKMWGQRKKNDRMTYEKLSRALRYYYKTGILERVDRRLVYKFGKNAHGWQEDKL
How it was run: as §1

[7] = target: T7, ETV3 (Homo sapiens, UniProt P41162-2 1-143)
T7 sequence: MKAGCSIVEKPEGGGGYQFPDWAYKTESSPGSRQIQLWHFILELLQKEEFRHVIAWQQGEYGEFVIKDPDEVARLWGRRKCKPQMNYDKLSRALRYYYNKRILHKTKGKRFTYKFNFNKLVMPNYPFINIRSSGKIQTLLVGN
How it was run: as §1

[8] = target: ETV6 (Homo sapiens, UniProt P41212 1-452)
Chain of ETV6 (P41212 whole entry): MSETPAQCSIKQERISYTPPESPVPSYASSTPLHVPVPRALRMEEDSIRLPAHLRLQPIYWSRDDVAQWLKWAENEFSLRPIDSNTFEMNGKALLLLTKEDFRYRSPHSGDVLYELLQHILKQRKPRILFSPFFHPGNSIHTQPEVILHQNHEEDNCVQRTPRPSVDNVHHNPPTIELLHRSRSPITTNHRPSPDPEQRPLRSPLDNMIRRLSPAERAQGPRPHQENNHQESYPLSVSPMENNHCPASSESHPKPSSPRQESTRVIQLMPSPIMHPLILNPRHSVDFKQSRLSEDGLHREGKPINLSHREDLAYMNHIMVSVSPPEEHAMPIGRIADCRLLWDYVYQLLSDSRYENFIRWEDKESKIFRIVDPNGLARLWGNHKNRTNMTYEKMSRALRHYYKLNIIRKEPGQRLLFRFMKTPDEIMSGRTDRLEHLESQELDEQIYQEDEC
How it was run: as §1

Sequence | binding signal [1] | binding signal [2] | binding signal [3] | binding signal [4] | binding signal [5] | binding signal [6] | binding signal [7] | binding signal [8]
CCCGCC | 1.53 fold enrichment (6-mer frequency, TF over GST control) | 1.56 fold enrichment (6-mer frequency, TF over GST control) | 1.38 fold enrichment (6-mer frequency, TF over GST control) | 1.39 fold enrichment (6-mer frequency, TF over GST control) | 1.48 fold enrichment (6-mer frequency, TF over GST control) | 1.45 fold enrichment (6-mer frequency, TF over GST control) | 1.47 fold enrichment (6-mer frequency, TF over GST control) | 1.63 fold enrichment (6-mer frequency, TF over GST control)
TGAACT | 1.31 fold enrichment (6-mer frequency, TF over GST control) | 1.23 fold enrichment (6-mer frequency, TF over GST control) | 1.23 fold enrichment (6-mer frequency, TF over GST control) | 1.16 fold enrichment (6-mer frequency, TF over GST control) | 1.21 fold enrichment (6-mer frequency, TF over GST control) | 1.23 fold enrichment (6-mer frequency, TF over GST control) | 1.24 fold enrichment (6-mer frequency, TF over GST control) | 1.22 fold enrichment (6-mer frequency, TF over GST control)
TAAAAT | 1.22 fold enrichment (6-mer frequency, TF over GST control) | 1.28 fold enrichment (6-mer frequency, TF over GST control) | 1.28 fold enrichment (6-mer frequency, TF over GST control) | 1.14 fold enrichment (6-mer frequency, TF over GST control) | 1.17 fold enrichment (6-mer frequency, TF over GST control) | 1.15 fold enrichment (6-mer frequency, TF over GST control) | 1.17 fold enrichment (6-mer frequency, TF over GST control) | 1.18 fold enrichment (6-mer frequency, TF over GST control)
ACTTAT | 1.39 fold enrichment (6-mer frequency, TF over GST control) | 1.34 fold enrichment (6-mer frequency, TF over GST control) | 1.36 fold enrichment (6-mer frequency, TF over GST control) | 1.4 fold enrichment (6-mer frequency, TF over GST control) | 1.21 fold enrichment (6-mer frequency, TF over GST control) | 1.38 fold enrichment (6-mer frequency, TF over GST control) | 1.35 fold enrichment (6-mer frequency, TF over GST control) | 1.27 fold enrichment (6-mer frequency, TF over GST control)
TCTTCT | 1.24 fold enrichment (6-mer frequency, TF over GST control) | 1.29 fold enrichment (6-mer frequency, TF over GST control) | 1.23 fold enrichment (6-mer frequency, TF over GST control) | 1.16 fold enrichment (6-mer frequency, TF over GST control) | 1.06 fold enrichment (6-mer frequency, TF over GST control) | 1.19 fold enrichment (6-mer frequency, TF over GST control) | 1.25 fold enrichment (6-mer frequency, TF over GST control) | 1.29 fold enrichment (6-mer frequency, TF over GST control)
ATGTCT | 1.38 fold enrichment (6-mer frequency, TF over GST control) | 1.27 fold enrichment (6-mer frequency, TF over GST control) | 1.28 fold enrichment (6-mer frequency, TF over GST control) | 1.26 fold enrichment (6-mer frequency, TF over GST control) | 1.12 fold enrichment (6-mer frequency, TF over GST control) | 1.35 fold enrichment (6-mer frequency, TF over GST control) | 1.26 fold enrichment (6-mer frequency, TF over GST control) | 1.23 fold enrichment (6-mer frequency, TF over GST control)
TACTAT | 1.38 fold enrichment (6-mer frequency, TF over GST control) | 1.25 fold enrichment (6-mer frequency, TF over GST control) | 1.37 fold enrichment (6-mer frequency, TF over GST control) | 1.37 fold enrichment (6-mer frequency, TF over GST control) | 1.35 fold enrichment (6-mer frequency, TF over GST control) | 1.27 fold enrichment (6-mer frequency, TF over GST control) | 1.36 fold enrichment (6-mer frequency, TF over GST control) | 1.39 fold enrichment (6-mer frequency, TF over GST control)
ACGCTT | 1.5 fold enrichment (6-mer frequency, TF over GST control) | 1.35 fold enrichment (6-mer frequency, TF over GST control) | 1.42 fold enrichment (6-mer frequency, TF over GST control) | 1.39 fold enrichment (6-mer frequency, TF over GST control) | 1.52 fold enrichment (6-mer frequency, TF over GST control) | 1.22 fold enrichment (6-mer frequency, TF over GST control) | 1.4 fold enrichment (6-mer frequency, TF over GST control) | 1.45 fold enrichment (6-mer frequency, TF over GST control)
CTAATA | 1.27 fold enrichment (6-mer frequency, TF over GST control) | 1.2 fold enrichment (6-mer frequency, TF over GST control) | 1.18 fold enrichment (6-mer frequency, TF over GST control) | 1.25 fold enrichment (6-mer frequency, TF over GST control) | 1.24 fold enrichment (6-mer frequency, TF over GST control) | 1.08 fold enrichment (6-mer frequency, TF over GST control) | 1.06 fold enrichment (6-mer frequency, TF over GST control) | 1.13 fold enrichment (6-mer frequency, TF over GST control)
TTCCGG | 4.81 fold enrichment (6-mer frequency, TF over GST control) | 5.36 fold enrichment (6-mer frequency, TF over GST control) | 6 fold enrichment (6-mer frequency, TF over GST control) | 6.57 fold enrichment (6-mer frequency, TF over GST control) | 5.39 fold enrichment (6-mer frequency, TF over GST control) | 8.59 fold enrichment (6-mer frequency, TF over GST control) | 6.28 fold enrichment (6-mer frequency, TF over GST control) | 6.93 fold enrichment (6-mer frequency, TF over GST control)
ACTTCG | 1.52 fold enrichment (6-mer frequency, TF over GST control) | 1.27 fold enrichment (6-mer frequency, TF over GST control) | 1.36 fold enrichment (6-mer frequency, TF over GST control) | 1.3 fold enrichment (6-mer frequency, TF over GST control) | 1.26 fold enrichment (6-mer frequency, TF over GST control) | 1.32 fold enrichment (6-mer frequency, TF over GST control) | 1.42 fold enrichment (6-mer frequency, TF over GST control) | 1.36 fold enrichment (6-mer frequency, TF over GST control)
GCTTCA | 1.33 fold enrichment (6-mer frequency, TF over GST control) | 1.35 fold enrichment (6-mer frequency, TF over GST control) | 1.27 fold enrichment (6-mer frequency, TF over GST control) | 1.31 fold enrichment (6-mer frequency, TF over GST control) | 1.34 fold enrichment (6-mer frequency, TF over GST control) | 1.28 fold enrichment (6-mer frequency, TF over GST control) | 1.24 fold enrichment (6-mer frequency, TF over GST control) | 1.33 fold enrichment (6-mer frequency, TF over GST control)
TCTGCC | 1.35 fold enrichment (6-mer frequency, TF over GST control) | 1.31 fold enrichment (6-mer frequency, TF over GST control) | 1.45 fold enrichment (6-mer frequency, TF over GST control) | 1.26 fold enrichment (6-mer frequency, TF over GST control) | 1.49 fold enrichment (6-mer frequency, TF over GST control) | 1.31 fold enrichment (6-mer frequency, TF over GST control) | 1.35 fold enrichment (6-mer frequency, TF over GST control) | 1.32 fold enrichment (6-mer frequency, TF over GST control)
ATACCC | 1.14 fold enrichment (6-mer frequency, TF over GST control) | 1.18 fold enrichment (6-mer frequency, TF over GST control) | 1.24 fold enrichment (6-mer frequency, TF over GST control) | 1.27 fold enrichment (6-mer frequency, TF over GST control) | 1.18 fold enrichment (6-mer frequency, TF over GST control) | 1.18 fold enrichment (6-mer frequency, TF over GST control) | 1.18 fold enrichment (6-mer frequency, TF over GST control) | 1.09 fold enrichment (6-mer frequency, TF over GST control)
AGATCC | 1.08 fold enrichment (6-mer frequency, TF over GST control) | 1.13 fold enrichment (6-mer frequency, TF over GST control) | 1.2 fold enrichment (6-mer frequency, TF over GST control) | 2.08 fold enrichment (6-mer frequency, TF over GST control) | 1.03 fold enrichment (6-mer frequency, TF over GST control) | 1.22 fold enrichment (6-mer frequency, TF over GST control) | 1.21 fold enrichment (6-mer frequency, TF over GST control) | 1.1 fold enrichment (6-mer frequency, TF over GST control)
